Measurements reported in PubChem BioAssay (Tox21).
Values without a mark were called inactive. Results filed as inconclusive are left out. The source made the active and inactive calls. The call rests on the fitted dose curve; in most records, active means well fitted activation curve with a large enough effect in the repeat runs; inconclusive means weak or mixed curves; inactive means flat fitted curve, though single readings scatter.

Experiment: A CellTox Green Cytotoxicity Assay to monitor cytotoxicity in HEK293 cells - 32 hour (AID 1224881); further: nearly all actives have a fitted effect of over 40% in size; further: potency means the concentration at half of the fitted maximal effect
Conditions: CellTox Green fluorescence; series mostly up to 76.8 µM; cytotoxicity increase: at the top concentration
Summary of the method: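 Cells (HEK293, 600/well) and dye reagent are dispensed together. After 5 h at 37 C, 23 nL compound is pinned in. Plates stay at 37 C for 40 h with fluorescence read at 0h, 8h, 16h, 24h, 32h and 40h.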
On the % scale 0 is the no-effect control and ±100 the full control effect.

Row | SMILES | cytotoxicity increase | Potency
1 | NCC1(Cc2noc(=O)[nH]2)CCCCC1 | -1.76% | 
2 | O=Cc1cc2ccccc2o1 | 8.66% | 
3 | C[C@]12CCC(=O)C=C1CC[C@H]1[C@@H]3CC[C@](O)(C(=O)CO)[C@@]3(C)C[C@H](O)[C@@]12F | -0.828% [at 35.3 µM] | 
4 | COC(=O)c1ccccc1C(=O)O | -16.9% | 
5 | OC[C@H]1O[C@@H](O[C@@H]2[C@@H](CO)O[C@](O)(CO)[C@H]2O)[C@H](O)[C@@H](O)[C@H]1O | -4.71% [at 35.3 µM] | 
6 | CCOc1cccc(N)c1 | -10.9% | 
7 | COC(=O)c1cccc(Cl)c1 | -0.756% | 
8 | CN(C)C(C)(C)CO | -0.172% | 
9 | CCCCSCCCC | -5.65% | 
10 | CCN1CCCC1CN (stereo not drawn) | -16.9% [at 35.3 µM] | 
11 | Cc1c(NC(=O)c2cccnc2)c(=O)n(-c2ccccc2)n1C | 9.17% [at 35.3 µM] | 
12 | Cc1cc(-c2ccccc2)nnc1NCCN1CCOCC1 | 14.8% [at 35.3 µM] | 
13 | CCOC(CN1CCN(CC(C)C(=O)c2ccccc2)CC1)c1ccccc1 (stereo not drawn) | -3.67% [at 15.8 µM] | 
14 | CCn1cc(C(=O)O)c(=O)c2cnc(N3CCCC3)nc21 | 4.33% [at 6.97 µM] | 
15 | COP(=O)(O)OP(=O)(O)OC | -20.3% | 
16 | CC(=O)CC(=O)OC(C)(C)C | 3.05% | 
17 | COCCc1ccccn1 | -18.8% [at 35.3 µM] | 
18 | CCCC(=O)OC/C=C(\C)CCC=C(C)C |  | 49 µM (active)
19 | CCC(=O)CC | -0.906% | 

Row | SMILES | cytotoxicity increase | Potency
20 | Cc1c(N)cccc1Cl | -6.29% | 
21 | CN(C)CCCCl | -9.39% | 
22 | O=C(Cn1ccnc1[N+](=O)[O-])NCc1ccccc1 | 4.09% [at 35.3 µM] | 
23 | CC(C)C[C@@H]1[C@H](c2ccccc2)OC(=O)N1CCCN1CCCCCC1 | 10.9% [at 35.3 µM] | 
24 | Cc1cc(C)c(C(=O)O)c(C)c1 | 9.59% | 
25 | CC(C)(C)NC[C@H](O)COc1cccc2c1CCCC2=O | 7.3% [at 35.3 µM] | 
26 | CC1(C)O[C@H]2CC(=O)OC[C@]23[C@H]2CC[C@@]4(C)[C@H](c5ccoc5)OC(=O)[C@H]5O[C@]54[C@]2(C)C(=O)C[C@@H]13 | 2.37% [at 35.3 µM] | 
27 | C[C@@H](O)C(=O)O | -18.2% | 
28 | Cc1ccc(C(=O)O)cc1[N+](=O)[O-] | -2.08% | 
29 | COC(C)(OC)OC | 0.466% | 
30 | CC/C(C)=N\O[Si](C)(O/N=C(\C)CC)O/N=C(\C)CC | 1.39% | 
31 | OC1OCCOC1O (stereo not drawn) | -0.819% | 
32 | CO/N=C(/C(=O)N[C@@H]1C(=O)N2C(C(=O)[O-])=C(C[n+]3ccn4ncccc43)CS[C@H]12)c1nsc(N)n1 | -0.936% [at 35.3 µM] | 
33 | N#Cc1ccccc1O | -25.7% | 
34 | OCC1CCC(CO)CC1 (stereo not drawn) | -8.82% | 
35 | CC1=C(C(=O)O)N2C(=O)[C@@H](NC(=O)[C@H](N)c3ccccc3)[C@H]2SC1 | 2.08% [at 35.3 µM] | 
36 | COc1ccc(CCO)cc1 | -9.08% | 
37 | N[C@@H](CSCCCO)C(=O)O | -0.789% [at 15.8 µM] | 

Experiment: A CellTox Green Cytotoxicity Assay to monitor cytotoxicity in HepG2 cells - 0 hour (AID 1224882); further: nearly all actives have a fitted effect of over 35% in size
Conditions: CellTox Green fluorescence; series mostly up to 76.8 µM; cytotoxicity: at the top concentration
Summary of the method: (§1)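 Cells and non-lytic dye reagent are dispensed together (600 HepG2 cells/well) and incubated 5 h before DMSO compound transfer. Kinetic fluorescence is then recorded in the same wells during 40 h at 37 C.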

Row | SMILES | cytotoxicity
38 | NCC1(Cc2noc(=O)[nH]2)CCCCC1 | -4.37%
39 | O=Cc1cc2ccccc2o1 | 2.38%
40 | C[C@]12CCC(=O)C=C1CC[C@H]1[C@@H]3CC[C@](O)(C(=O)CO)[C@@]3(C)C[C@H](O)[C@@]12F | 1.29% [at 35.3 µM]
41 | CCOc1cccc(N)c1 | -1.51%
42 | COC(=O)c1cccc(Cl)c1 | 8.99%
43 | CN(C)C(C)(C)CO | -5.79%
44 | CCCCSCCCC | -0.107%
45 | CCN1CCCC1CN (stereo not drawn) | 8.65% [at 35.3 µM]
46 | Cc1c(NC(=O)c2cccnc2)c(=O)n(-c2ccccc2)n1C | 2.05% [at 35.3 µM]
47 | CCn1cc(C(=O)O)c(=O)c2cnc(N3CCCC3)nc21 | 3.1% [at 6.97 µM]
48 | COP(=O)(O)OP(=O)(O)OC | -0.96%
49 | CC(=O)CC(=O)OC(C)(C)C | 1.63%
50 | COCCc1ccccn1 | -0.944% [at 35.3 µM]
51 | CCCC(=O)OC/C=C(\C)CCC=C(C)C | 1.16%
52 | Cc1c(N)cccc1Cl | 0.741%
53 | O=C(Cn1ccnc1[N+](=O)[O-])NCc1ccccc1 | -4.17% [at 35.3 µM]
54 | CC(C)C[C@@H]1[C@H](c2ccccc2)OC(=O)N1CCCN1CCCCCC1 | -1.93% [at 35.3 µM]
55 | Cc1cc(C)c(C(=O)O)c(C)c1 | 0.492%
56 | CC(C)(C)NC[C@H](O)COc1cccc2c1CCCC2=O | -9.93% [at 35.3 µM]
57 | CC1(C)O[C@H]2CC(=O)OC[C@]23[C@H]2CC[C@@]4(C)[C@H](c5ccoc5)OC(=O)[C@H]5O[C@]54[C@]2(C)C(=O)C[C@@H]13 | 23.6% [at 35.3 µM]
58 | C[C@@H](O)C(=O)O | 3.88%
59 | Cc1ccc(C(=O)O)cc1[N+](=O)[O-] | 0.0939%
60 | COC(C)(OC)OC | 1.07%
61 | CC/C(C)=N\O[Si](C)(O/N=C(\C)CC)O/N=C(\C)CC | -8.48%
62 | OC1OCCOC1O (stereo not drawn) | -0.924%
63 | CO/N=C(/C(=O)N[C@@H]1C(=O)N2C(C(=O)[O-])=C(C[n+]3ccn4ncccc43)CS[C@H]12)c1nsc(N)n1 | -7.41% [at 35.3 µM]
64 | N#Cc1ccccc1O | -8.58%
65 | OCC1CCC(CO)CC1 (stereo not drawn) | 1.04%
66 | CC1=C(C(=O)O)N2C(=O)[C@@H](NC(=O)[C@H](N)c3ccccc3)[C@H]2SC1 | 10.3% [at 35.3 µM]

Experiment: A CellTox Green Cytotoxicity Assay to monitor cytotoxicity in HepG2 cells - 32 hour (AID 1224883); further: nearly all actives have a fitted effect of over 50% in size
Conditions: CellTox Green fluorescence; series mostly up to 76.8 µM; cytotoxicity increase: at the top concentration
Summary of the method: as §1

Row | SMILES | cytotoxicity increase
67 | NCC1(Cc2noc(=O)[nH]2)CCCCC1 | -11.5%
68 | O=Cc1cc2ccccc2o1 | -5.01%
69 | C[C@]12CCC(=O)C=C1CC[C@H]1[C@@H]3CC[C@](O)(C(=O)CO)[C@@]3(C)C[C@H](O)[C@@]12F | -14.7% [at 35.3 µM]
70 | COC(=O)c1ccccc1C(=O)O | 4.14%
71 | OC[C@H]1O[C@@H](O[C@@H]2[C@@H](CO)O[C@](O)(CO)[C@H]2O)[C@H](O)[C@@H](O)[C@H]1O | 7.82% [at 35.3 µM]
72 | CCOc1cccc(N)c1 | -1.79%
73 | COC(=O)c1cccc(Cl)c1 | -2.85%
74 | CN(C)C(C)(C)CO | -7.99%
75 | CCCCSCCCC | 0.337%
76 | CCN1CCCC1CN (stereo not drawn) | -0.658% [at 35.3 µM]
77 | Cc1c(NC(=O)c2cccnc2)c(=O)n(-c2ccccc2)n1C | 8.36% [at 35.3 µM]
78 | Cc1cc(-c2ccccc2)nnc1NCCN1CCOCC1 | 1.26% [at 35.3 µM]
79 | CCOC(CN1CCN(CC(C)C(=O)c2ccccc2)CC1)c1ccccc1 (stereo not drawn) | -18.4% [at 15.8 µM]
80 | CCn1cc(C(=O)O)c(=O)c2cnc(N3CCCC3)nc21 | -0.981% [at 6.97 µM]
81 | COP(=O)(O)OP(=O)(O)OC | -3.23%
82 | CC(=O)CC(=O)OC(C)(C)C | 0.109%
83 | COCCc1ccccn1 | 5.26% [at 35.3 µM]
84 | CCCC(=O)OC/C=C(\C)CCC=C(C)C | 10.6%
85 | CCC(=O)CC | 2.03%

Row | SMILES | cytotoxicity increase
86 | Cc1c(N)cccc1Cl | 0.256%
87 | CN(C)CCCCl | -2.77%
88 | O=C(Cn1ccnc1[N+](=O)[O-])NCc1ccccc1 | -8.99% [at 35.3 µM]
89 | CC(C)C[C@@H]1[C@H](c2ccccc2)OC(=O)N1CCCN1CCCCCC1 | 5.7% [at 35.3 µM]
90 | Cc1cc(C)c(C(=O)O)c(C)c1 | 2.68%
91 | CC(C)(C)NC[C@H](O)COc1cccc2c1CCCC2=O | -15.7% [at 35.3 µM]
92 | CC1(C)O[C@H]2CC(=O)OC[C@]23[C@H]2CC[C@@]4(C)[C@H](c5ccoc5)OC(=O)[C@H]5O[C@]54[C@]2(C)C(=O)C[C@@H]13 | 6.47% [at 35.3 µM]
93 | C[C@@H](O)C(=O)O | -3.64%
94 | Cc1ccc(C(=O)O)cc1[N+](=O)[O-] | 8.18%
95 | COC(C)(OC)OC | -0.392%
96 | CC/C(C)=N\O[Si](C)(O/N=C(\C)CC)O/N=C(\C)CC | -7.32%
97 | OC1OCCOC1O (stereo not drawn) | 2.89%
98 | CO/N=C(/C(=O)N[C@@H]1C(=O)N2C(C(=O)[O-])=C(C[n+]3ccn4ncccc43)CS[C@H]12)c1nsc(N)n1 | -11.7% [at 35.3 µM]
99 | N#Cc1ccccc1O | -8.25%
100 | OCC1CCC(CO)CC1 (stereo not drawn) | 1.14%
101 | CC1=C(C(=O)O)N2C(=O)[C@@H](NC(=O)[C@H](N)c3ccccc3)[C@H]2SC1 | 4.87% [at 35.3 µM]
102 | COc1ccc(CCO)cc1 | -0.762%
103 | N[C@@H](CSCCCO)C(=O)O | -15.9% [at 15.8 µM]
